{"source": "paper PMC5540273", "about": "(PLoS ONE, 2017);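 note: kd values determined as follow-up on hits from a single-replicate KINOMEscan panel screen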"}
{"tested_on": "PDGFRA", "units": {"Kd": "nM"}}
{"compound": "CC(=O)Nc1nc2cnc(Nc3cc(NC(=O)c4cccc(CCC#N)c4)ccc3C)nc2s1", "Kd": "> 10000"}
{"compound": "O=C(Nc1ccccc1)Nc1cccc(Oc2ccc3nccn3n2)c1", "Kd": 3.6}
{"compound": "Cc1cccc(-c2nc(-c3ccc(S(C)(=O)=O)cc3)sc2-c2ccnc(NCCc3ccccc3)c2)c1", "Kd": 550}
{"compound": "Cn1ccc2ncnc(Oc3ccc(NC(=O)Nc4ccccc4)cc3)c21", "Kd": 25}
{"tested_on": "PDGFRB", "units": {"Kd": "nM"}}
{"compound": "CC(=O)Nc1nc2cnc(Nc3cc(NC(=O)c4cccc(CCC#N)c4)ccc3C)nc2s1", "Kd": "> 10000"}
{"compound": "COC(=O)c1c(-c2ccccc2)c2cc(C(=O)O)ccc2c(=O)n1Cc1ccccc1", "Kd": 75}
{"compound": "Fc1cc(Cl)ccc1Nc1ccnc2cc(I)ccc12", "note": "[GW551191]", "Kd": 410}
{"compound": "COC(=O)c1c(-c2ccccc2)c2cc(OC)ccc2c(=O)n1Cc1ccccc1", "Kd": 110}
{"compound": "Cc1ccc(NC(=O)Nc2cc(C(C)(C)C)nn2-c2ccccc2)cc1", "note": "[GSK1014915]", "Kd": 340}
{"compound": "Fc1cc(Cl)ccc1Nc1ccnc2cc(-c3ccc(CN4CCCCC4)o3)ccc12", "note": "[GW560116]", "Kd": 210}
{"compound": "O=C(Nc1ccccc1)Nc1cccc(Oc2ccc3nccn3n2)c1", "Kd": 1}
{"compound": "CC(C)(C)c1ccc(C(=O)Nc2cn3cc(-c4cccnc4)ccc3n2)cc1", "Kd": 220}
{"compound": "Cc1ccc(C(=O)Nc2ccc(Nc3ccnc4cc(-c5ccccn5)ccc34)cc2O)cc1.Cl", "note": "[GW440146]", "Kd": 480}
{"compound": "Cc1cccc(-c2nc(-c3ccc(S(C)(=O)=O)cc3)sc2-c2ccnc(NCCc3ccccc3)c2)c1", "Kd": 68}
{"compound": "Cn1ccc2ncnc(Oc3ccc(NC(=O)Nc4ccccc4)cc3)c21", "Kd": 16}
{"compound": "Cc1ccc(NC(=O)Nc2cccc(Cl)c2)cc1-c1ccc(C(=O)Nc2ccncc2)cc1", "note": "[GSK1398468]", "Kd": 50}
{"tested_on": "PDPK1", "units": {"Kd": "nM"}}
{"compound": "CCn1c(-c2ccccn2)nc2cnccc21", "note": "[SB-736398]", "Kd": "> 10000"}
{"compound": "CCCc1ccc(S(=O)(=O)NC2CCN(c3ccnc(Nc4ccc(F)cc4)n3)C2)cc1", "note": "(stereo not shown) [GSK1379715]", "Kd": "> 10000"}
{"compound": "Fc1cc(Cl)ccc1Nc1ccnc2cc(-c3ccc(CN4CCCCC4)o3)ccc12", "note": "[GW560116]", "Kd": "> 10000"}
